# Test results published in the supplement of paper PMC3414501.
# Counter-ions that a name gives are not always drawn.
# Tested on: S. cerevisiae AD1-9 (efflux-pump deficient), vegetative growth in YPD; in the data active = 2 or more and inactive = the rest
# Assay: growth sensitivity score (doubling time z-score vs DMSO controls); higher = slower growth, strongly negative scores also mark growth inhibition (complete suppression), active = hit call of the paper
# In short: (§1)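 Yeast (Saccharomyces cerevisiae BY4741 and AD1-9) was grown in rich medium in microtiter plates from a starting OD600 of 0.065, with optical density read every 15 min over 24 hours. The growth sensitivity score was the difference between compound and solvent-only means, divided by the solvent-only standard deviation. Every experiment had eight solvent-only wells.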
row,SMILES,growth sensitivity score
1,"Nc1ccn([C@@H]2O[C@H](CO)[C@@H](O)[C@@H]2O)c(=O)n1 [Cytarabine] (stock concentration (mM, diluted 1:100): 10)",-2.83
2,"CNC(=N)NCCC[C@H](N)C(=O)O [omega-N-Methylarginine] (stock concentration (mM, diluted 1:100): 9.3)",-3.59
3,"O=C(NCCO[N+](=O)[O-])c1cccnc1 [Nicorandil] (stock concentration (mM, diluted 1:100): 10)",-1.47 (inactive)
4,"C[C@H]1C[C@H]2[C@@H]3CCC4=CC(=O)C=C[C@]4(C)[C@@]3(Cl)[C@@H](O)C[C@]2(C)[C@@]1(O)C(=O)CO [Beclomethasone] (stock concentration (mM, diluted 1:100): 10)",2.68 (active)
5,"Cc1nccn1CC1CCc2c(c3ccccc3n2C)C1=O (configuration not stated) [Ondansetron hcl] (stock concentration (mM, diluted 1:100): 8.9)",-1.11 (inactive)
6,"CC(=O)NC[C@H]1CN(c2ccc(N3CCOCC3)c(F)c2)C(=O)O1 [Linezolide] (stock concentration (mM, diluted 1:100): 10)",2.05 (active)
7,"CC(=O)CCCCn1cnc2c1c(=O)n(C)c(=O)n2C [Lomifylline] (stock concentration (mM, diluted 1:100): 10)",-0.96 (inactive)
8,"c1cnc(N2CCN(Cc3ccc4c(c3)OCO4)CC2)nc1 [Piribedil] (stock concentration (mM, diluted 1:100): 9.7)",-3.77
9,"O=C1CC[C@@H](C(=O)N2CSC[C@H]2C(=O)O)N1 [Pidotimod] (stock concentration (mM, diluted 1:100): 10)",0.59 (inactive)
10,"CNCC[C@H](Oc1cccc2ccccc12)c1cccs1 [Duloxetine] (stock concentration (mM, diluted 1:100): 10)",99.6 (active)
11,"COc1cc(CNC(=O)CCCC/C=C/C(C)C)ccc1O [Capsaicin] (stock concentration (mM, diluted 1:100): 10)",25.8 (active)
12,"CCCN[C@H]1CCc2nc(N)sc2C1 [Pramipexole hydrochloride] (stock concentration (mM, diluted 1:100): 7.1)",-2.17
13,"C#C[C@]1(O)CC[C@H]2[C@@H]3CCc4cc(OC)ccc4[C@H]3CC[C@@]21C [Mestranol] (stock concentration (mM, diluted 1:100): 10)",3.53 (active)
14,"COc1ccc2c(c1)c(CC(=O)O)c(C)n2C(=O)c1ccc(Cl)cc1 [Indomethacin] (stock concentration (mM, diluted 1:100): 10.5)",0.93 (inactive)

# Tested on: S. cerevisiae BY4741 (wild-type), vegetative growth in YPD
# Assay: as above
# In short: as §1
row,SMILES,growth sensitivity score
1,"CC[C@H](C)C(=O)O[C@H]1C[C@H](O)C=C2C=C[C@H](C)[C@H](CC[C@@H](O)C[C@@H](O)CC(=O)O)[C@H]21 [Pravastatin sodium] (stock concentration (mM, diluted 1:100): 9.5)",0.4 (inactive)
2,"CC(CCCCC(=O)Nc1ccc(C(F)(F)F)cc1)NCCc1cnc[nH]1 (configuration not stated) (stock concentration (mM, diluted 1:100): 10)",-0.06 (inactive)
3,"CC(C)OC(=O)CCC/C=C\C[C@@H]1[C@@H](CC[C@@H](O)CCc2ccccc2)[C@H](O)C[C@@H]1O [Latanoprost] (stock concentration (mM, diluted 1:100): 10.3)",0.43 (inactive)
4,"O=C(c1ccc(F)cc1)C1CCN(CCn2c(=S)[nH]c3ccccc3c2=O)CC1 [Altanserin] (stock concentration (mM, diluted 1:100): 10)",-0.21 (inactive)
5,"O=C1C(c2c(O)[nH]c3ccccc23)=Nc2ccccc21 [Indarubicin] (stock concentration (mM, diluted 1:100): 10)",-1.62 (inactive)
6,"CCCCN1CCCC1CNC(=O)c1cc(C#N)c2ccccc2c1OC (configuration not stated) [Nafadotride] (stock concentration (mM, diluted 1:100): 10)",-0.11 (inactive)
7,"CCOC(=O)c1ccc(OC(=O)CCCCCNC(=N)N)cc1 [Gabexate mesylate] (stock concentration (mM, diluted 1:100): 7.7)",1.03 (inactive)
8,"COc1cc(C(=O)NC2CCCNC2)cc(OC)c1OC (configuration not stated) [Troxipide] (stock concentration (mM, diluted 1:100): 10.1)",0.38 (inactive)
9,"NC[C@H]1CC[C@H](C(=O)Oc2ccc(CCC(=O)O)cc2)CC1 [Cetraxate hydrochloride] (stock concentration (mM, diluted 1:100): 9)",1.25 (inactive)
10,"O=C(O)/C=C/c1ccc(Cn2ccnc2)cc1 [Ozagrel hydrochloride] (stock concentration (mM, diluted 1:100): 8.6)",2.72 (active)
11,"Nc1ccc2cn[nH]c2c1 [6-Aminoindazole] (stock concentration (mM, diluted 1:100): 10)",-0.64 (inactive)
12,"CCN(CC)CC1CCCCN1CC(=O)N1c2ccccc2C(=O)Nc2cccnc21 (configuration not stated) [Otenzepad] (stock concentration (mM, diluted 1:100): 10)",-2.57
13,"COc1cc2nc(N3CCN(C(=O)c4ccco4)CC3)nc(N)c2cc1OC [Prazosin] (stock concentration (mM, diluted 1:100): 10)",-0.58 (inactive)
14,"CN1C2CCCC1CC(NC(=O)c1nn(C)c3ccccc13)C2 (configuration not stated) [Granisetron hydrochloride] (stock concentration (mM, diluted 1:100): 9)",-0.57 (inactive)
15,"COc1cc(C)c(Cc2cnc(N)nc2N)cc1OC [Ormetoprim] (stock concentration (mM, diluted 1:100): 10)",-1.06 (inactive)
16,"Nc1nc2ccc(OC(F)(F)F)cc2s1 [Riluzole] (stock concentration (mM, diluted 1:100): 9.9)",5.49 (active)
17,"O=C(O[C@H]1[C@H](Oc2ccccc2COC(=O)C2(O)C=CCCC2=O)O[C@H](CO)[C@@H](O)[C@@H]1O)c1ccccc1 (some centres not stated) [Tremulacin] (stock concentration (mM, diluted 1:100): 10)",-0.72 (inactive)

row,SMILES,growth sensitivity score
1,"O=c1[nH]c(=O)n(C2CCCO2)cc1F (configuration not stated) [Ftorafur] (stock concentration (mM, diluted 1:100): 10)",0.14 (inactive)
2,"OCc1cccnc1 [3-Pyridinemethanol] (stock concentration (mM, diluted 1:100): 10)",-1.12 (inactive)
3,"CC(Cc1ccccc1)(NC(=O)CN)c1ccccc1 (configuration not stated) [Remacemide] (stock concentration (mM, diluted 1:100): 10)",-0.78 (inactive)
4,"CC(C)(C)C(O)/C=C/c1ccc2c(c1)OCO2 (configuration not stated) [Stiripentol] (stock concentration (mM, diluted 1:100): 10)",2.6 (active)
5,"CCOC(=O)O[C@]1(C(=O)OCCl)CC[C@H]2[C@@H]3CCC4=CC(=O)C=C[C@]4(C)[C@H]3[C@@H](O)C[C@@]21C [Loteprednol etabonate] (stock concentration (mM, diluted 1:100): 10)",0.91 (inactive)
6,"Nc1ccn([C@@H]2O[C@H](CO)[C@@H](O)[C@@H]2O)c(=O)n1 [Cytarabine] (stock concentration (mM, diluted 1:100): 10)",-0.01 (inactive)
7,"CNC(=N)NCCC[C@H](N)C(=O)O [omega-N-Methylarginine] (stock concentration (mM, diluted 1:100): 9.3)",-0.56 (inactive)
8,"O=C(NCCO[N+](=O)[O-])c1cccnc1 [Nicorandil] (stock concentration (mM, diluted 1:100): 10)",-2.59
9,"C[C@H]1C[C@H]2[C@@H]3CCC4=CC(=O)C=C[C@]4(C)[C@@]3(Cl)[C@@H](O)C[C@]2(C)[C@@]1(O)C(=O)CO [Beclomethasone] (stock concentration (mM, diluted 1:100): 10)",0.52 (inactive)
10,"Cc1nccn1CC1CCc2c(c3ccccc3n2C)C1=O (configuration not stated) [Ondansetron hcl] (stock concentration (mM, diluted 1:100): 8.9)",-0.22 (inactive)
11,"CC(=O)NC[C@H]1CN(c2ccc(N3CCOCC3)c(F)c2)C(=O)O1 [Linezolide] (stock concentration (mM, diluted 1:100): 10)",-1.67 (inactive)
12,"CC(=O)CCCCn1cnc2c1c(=O)n(C)c(=O)n2C [Lomifylline] (stock concentration (mM, diluted 1:100): 10)",0.79 (inactive)
13,"c1cnc(N2CCN(Cc3ccc4c(c3)OCO4)CC2)nc1 [Piribedil] (stock concentration (mM, diluted 1:100): 9.7)",1.65 (inactive)
14,"O=C1CC[C@@H](C(=O)N2CSC[C@H]2C(=O)O)N1 [Pidotimod] (stock concentration (mM, diluted 1:100): 10)",-1.4 (inactive)
15,"CNCC[C@H](Oc1cccc2ccccc12)c1cccs1 [Duloxetine] (stock concentration (mM, diluted 1:100): 10)",11 (active)
16,"COc1cc(CNC(=O)CCCC/C=C/C(C)C)ccc1O [Capsaicin] (stock concentration (mM, diluted 1:100): 10)",3.2 (active)
